Screening results: PubChem BioAssay, several laboratories
Fluor 339 460: intrinsic fluorescence of library compounds, ex339/em460 – biochemical, MLSMR library, data from DPM-DC assay, artefact control, profiling panel | compound autofluorescence, ex339/em460 nm, NADH buffer; hits give high values; 1 = no-compound wells, NADH background | fluorescence fold increase at 10 µM | 65,000 tested, 5.5% active;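 active = at 10 µM, mean starting fluorescence two-fold or more over control wells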;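 note: signal is the first read of a kinetic run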
Htt clearance: clearance of mutant huntingtin inclusions, primary screen, imaging, HeLa Exon1htt(103Q)mCFP, confocal imaging; AID 853, 2007; inhibition, % at 1.5 µM; 47,000 tested, 0.42% active; aggregate imaging; zero = plate's median compound well;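 active = inhibition of aggregate fluorescence above about 70%, also judged a hit by eye on the cell image, limit read from the data, passing the limit was not always enough; inconclusive = no rule stated for this call; inactive = not judged a hit on image review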;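 note: cells exposed to compound for three days before fixation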
A340 absorber: compound light absorbance at 340 nm, profiling panel, artefact control, biochemical, MLSMR library, data from PS, PMK, MK assays; compound absorbance at 340 nm, fold over control; fold change at 10 µM; 65,000 tested, under 10 active; AID 708, 2007;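 active = at 10 µM dose, initial 340 nm absorbance at least 2 fold that of control wells; inactive = change under 2 fold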;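 note: initial absorbance extrapolated from kinetic A340 decline of NADH oxidation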
M1 antagonist: antagonists of rat M1 muscarinic receptor. AID 628, 2007. B-score at 10 µM. CHO-M1 cells, Fluo-4 calcium, ACh EC80 antagonist mode; hits give low values. 64,000 tested, 3.4% active;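 active = calcium fluorescence response, raw or row-and-column corrected B-score, differing from the plate sample mean either way at a set confidence level, mostly lower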
Target sequence (P08482 whole entry, looked up): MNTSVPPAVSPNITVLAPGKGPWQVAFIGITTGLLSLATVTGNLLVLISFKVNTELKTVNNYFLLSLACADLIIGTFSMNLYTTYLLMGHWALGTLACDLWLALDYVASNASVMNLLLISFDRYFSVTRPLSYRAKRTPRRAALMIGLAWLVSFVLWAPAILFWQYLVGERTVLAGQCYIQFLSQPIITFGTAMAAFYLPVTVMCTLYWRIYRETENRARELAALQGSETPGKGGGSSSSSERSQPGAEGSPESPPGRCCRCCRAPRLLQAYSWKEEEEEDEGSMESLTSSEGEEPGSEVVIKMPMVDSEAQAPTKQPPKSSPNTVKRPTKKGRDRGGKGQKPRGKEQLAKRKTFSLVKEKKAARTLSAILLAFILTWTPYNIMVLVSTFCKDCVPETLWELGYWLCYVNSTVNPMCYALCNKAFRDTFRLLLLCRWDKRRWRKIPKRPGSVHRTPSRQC
M1 ag: M1 muscarinic receptor agonists, primary screen, CHO-M1 cells, Fluo-4 calcium, agonist mode | Fluo-4 calcium fluorescence; hits give high values | AID 626, 2007 | 64,000 tested, 3% active | Muscarinic acetylcholine receptor M1 | B-score at 10 µM;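 active = fluorescence rise, raw or as B-score row- and column-corrected plate score, outside the 99.7% band of its plate's samples, either direction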
NADH coupling: inhibitors of PK/LDH coupling enzymes, profiling panel, artefact control, biochemical, MLSMR library; coupled PK/LDH NADH assays, four targets; IC50, µM (top dose mostly 10 µM); 65,000 tested, 0.02% active; AID 774, 2007;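 active = single-dose screening hits from any of four coupled enzyme assays that gave an IC50 when retested across doses; inconclusive = no clear call, values can overlap the other calls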;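 note: the DPM-DC format reads NADH fluorescence rather than 340 nm absorbance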
M1 antag confirm: rat M1 muscarinic receptor antagonists, confirmation, CHO cells, Fluo-4 calcium, duplicate; shares compounds with M1 antagonist; ACh EC80 antagonism; hits give low values; calcium response (max-min fluorescence) at 10 µM; 1,700 tested, 43% active;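 active = calcium response below the same-plate mean of wells given acetylcholine alone at its 80%-effect dose, minus 3 SD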
mGluR4 antag: human mGluR4 response to M1 antagonist hits, M1 allosteric modulator project, cell-based, antagonist mode, secondary assay 1. fluorescence response (max-min) at 10 µM. CHO-mGluR4 calcium flux, Fluo-4 fluorescence, glutamate EC80; hits give low values. shares compounds with M1 antagonist. 1,700 tested, 0.9% active;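 active = fluorescence response below the plate's average for near-maximal glutamate wells, less 3 SD of those wells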;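 note: raw unnormalized fluorescence span taken in the window right after glutamate addition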
Hits are given with their value; – = inactive; ? = inconclusive; · = no result given. Sampled rows, rich in hits. Any-hit rate of the full collection: about 9.3%.

SMILES | Fluor 339 460 | Htt clearance | A340 absorber | M1 antagonist | M1 ag | NADH coupling | M1 antag confirm | mGluR4 antag
COC(=O)c1[nH]c2ccc(C)cc2c1NC(=O)CN1CCC(C)CC1 | – | · | – | – | – | – | · | ·
CCN(CC)Cc1cc(CC(C(N)=O)C(N)=O)ccc1OC | – | ? | – | -2.5 | – | – | – | –
CN(C)c1nc2ccc(OCCN3CCCCC3)cc2s1 | – | – | – | -3 | – | – | 408 | –
CC(=O)N1CCc2cc(S(=O)(=O)NCCC(=O)NC3CCCc4ccccc43)ccc21 (configuration not stated) | – | – | – | – | – | – | · | ·
O=C(c1cccc2ccccc12)N1CCC(N2CCN(c3ccccc3)CC2)CC1 | – | – | – | – | – | – | · | ·
CCOC(=O)c1oc2ccc(Br)cc2c1NC(=O)CN1CCN(C)CC1 | – | – | – | -2.9 | – | – | 450 | –
CCOC(=O)CNC(=O)CSc1nnc(Cn2cnc3ccccc32)n1C | – | · | – | – | – | – | · | ·
CCN(CC)Cc1cc(C(C)=O)ccc1OCC(C)C | – | – | – | – | – | – | · | ·
O=C1c2ccccc2NC2CCCCC12 (configuration not stated) | – | · | – | – | – | – | · | ·
c1ccc2c(c1)nc1sccn12 | – | · | – | -2.5 | – | – | – | –
COc1ccc2oc(C(=O)c3ccccc3)c(NC(=O)CN3CCN(C)CC3)c2c1 | – | · | – | -3.2 | – | – | – | –
CCCOC(=O)c1ccc(OCC(O)CN2CCN(C(=O)c3ccccc3)CC2)cc1 (configuration not stated) | – | – | – | -2 | – | – | – | –
Cc1c(C(=O)OCC(C)(C)CN(C)C)oc2ccccc12 | – | · | – | -5 | – | – | 182 | –
Cc1sc2ncnc(OCC(=O)c3ccc(S(=O)(=O)N4CCCC4)cc3)c2c1C | – | · | – | -3.1 | – | – | – | –
O=C(CCOc1ccccc1)Nc1ccc(S(=O)(=O)N2CCCC2)cc1 | – | · | – | – | – | – | · | ·
O=C(O)CCCCCN1C(=O)CSC1=S | – | · | – | -6.4 | – | – | – | –
Cc1ccc(N2C(=O)[C@@H]3Cc4ccccc4CN3C2=O)cc1 | – | · | – | – | – | – | · | ·
O=C(O)CCC(=O)Nc1ccc(Br)cn1 | – | – | – | – | – | – | · | ·
O=C(Nn1cnnc1)c1cc2c(s1)CCCCC2 | – | · | – | – | – | – | · | ·
CC(C)CC(=O)Nc1cccc(C(=O)Nc2ccccc2C(=O)O)c1 | · | – | · | · | · | · | · | ·
Cc1c(C(=O)OC(C)CCN(C)C)oc2ccccc12 (configuration not stated) | – | – | – | -13 | – | – | 18 | –
CCc1nc(Nc2ccncc2)c2oc3ccccc3c2n1 | 2 | – | – | -2.4 | – | – | 441 | –
O=S1(=O)C=C(SCc2cccc(Cl)c2)Nc2ccccc21 | · | – | · | · | · | · | · | ·
Cc1cc(-c2nnc(SCc3ccccn3)o2)no1 | – | – | – | -1.8 | – | – | – | –
COc1ccc(Cn2nnnc2CN(Cc2cc3ccc(C)cc3[nH]c2=O)C2CCCC2)cc1 | – | – | – | – | – | – | · | ·
O=S(NCc1ccco1)C12CC3CC(CC(C3)C1)C2 (configuration not stated) | – | – | – | – | – | – | · | ·
COCCCNC(=O)CSC1=Nc2ccccc2C2=NC(CC(=O)NCc3ccccc3)C(=O)N12 (configuration not stated) | 3.4 | – | – | -2.5 | – | – | – | –
Cn1c(=O)c2c(SCc3ccccn3)nc(C3CC3)nc2n(C)c1=O | – | · | – | – | – | – | · | ·
